# Source: PubChem BioAssay
# PKA-R1A activ: PKA-R1A complex activation; P00514+P68181; PKA-R1A dissociation, Cy5-IP20 fluorescence polarization; scaled: DMSO 0%, 113 µM cGMP 100%; activation, % at 11.4 µM; 340,000 compounds, 0.083% hits;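 active = percent activation above the mean of all tested compounds plus 3 SD, cut at about 19% in these data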;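 note: higher means more PKAc released from R1A so a rise in polarization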
# TMEM16A act: activates or potentiates the mouse TMEM16A chloride channel; HEK293 TMEM16A/YFP-H148Q/I152L, iodide quench fluorescence; hits give low values; Q8BHY3; B-score at 10 µM; AID 623877; 340,000 compounds, 0.3% hits;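 active = fluorescence-ratio B-score plate-corrected deviation score at least 3 library SD below zero, with starting fluorescence score within 5 deviations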;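 note: channel opened by trigger with iodide after compound preincubation; score built on the fluorescence ratio of max minus min over baseline; more negative score means more quench and so TMEM16A activation or potentiation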
# CHT allo act: allosterically activates the human high affinity choline transporter; Q9GZV3; CHT-expressing cells, membrane potential dye, choline EC20; hits give high values; LV-AA mutant CHT in HEK293 cells; B-score at 10 µM; 310,000 compounds, 0.49% hits; AID 488977;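 active = initial fluorescence not abnormally high and integrated response B-score, plate-corrected, over 3 SD above library mean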
# ANO1 block: inhibitors of mouse TMEM16A calcium-activated chloride channel | Q8BHY3 | HEK293 TMEM16A/YFP iodide influx fluorescence, ionomycin | normalized B-score (activity score, 25-100; higher = stronger inhibition) at 10 µM | 310,000 compounds, 1.2% hits | AID 588511;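 active = ratio plate-corrected score three or more library SD toward inhibition, starting fluorescence score within five deviations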;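 note: score derived from kinetic fluorescence span divided by baseline fluorescence per well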
# CHT block: human CHT choline transport inhibition | CHT-expressing cells, membrane potential dye, choline response; hits give low values | Q9GZV3 | AID 488975 | B-score at 10 µM | 310,000 compounds, 0.86% hits;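 active = B-score over 3 SD under the library average, and starting fluorescence ratio not unusually high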;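 note: choline stimulus applied at its EC90 after an EC20 pre-addition; B-score computed on integrated fluorescence ratio after choline addition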
# PKA-R2B activ: activates the human PKA-R2B holoenzyme complex. PKA-R2B holoenzyme dissociation, Cy5-IP20 fluorescence polarization; R2B truncated from residue 108, S112A mutant; 0% DMSO only, 100% 113 µM cGMP. P22694+P31323. 340,000 compounds, 0.079% hits. activation, % at 11.4 µM;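 active = activation above a cutoff set at the mean over all compounds plus 3 SD, cut at about 18% in these data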;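 note: higher means more holoenzyme dissociation and a rise in polarization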
# Target sequence (P31323 whole entry, looked up, other chains not shown, the tested form may be a part): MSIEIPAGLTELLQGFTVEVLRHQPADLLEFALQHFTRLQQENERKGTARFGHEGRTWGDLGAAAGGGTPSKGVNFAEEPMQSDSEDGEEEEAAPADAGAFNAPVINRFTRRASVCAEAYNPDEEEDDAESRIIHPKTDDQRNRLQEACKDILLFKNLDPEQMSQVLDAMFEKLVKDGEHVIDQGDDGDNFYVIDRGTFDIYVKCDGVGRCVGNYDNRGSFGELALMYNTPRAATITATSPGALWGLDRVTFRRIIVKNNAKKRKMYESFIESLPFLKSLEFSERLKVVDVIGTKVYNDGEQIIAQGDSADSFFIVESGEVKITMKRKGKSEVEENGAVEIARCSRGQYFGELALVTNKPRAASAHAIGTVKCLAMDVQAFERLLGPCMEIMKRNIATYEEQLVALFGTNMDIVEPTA
# CHT inh conf: confirmation of human choline transporter CHT inhibitors; shares compounds with CHT block; CHT activity remaining % of control (hits give low values), % at 10 µM; 2,400 compounds, 70% hits; CHT-expressing cells, choline membrane potential dye; LV-to-AA substituted CHT, HEK293 cells;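 active = choline transporter activity left, mean of duplicates at 10 µM, below buffer-only control mean minus 3 SD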;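 note: depolarization triggered by choline at its EC90 following an EC20 pre-addition; 0% = hemicholinium-3 full block and 100% = buffer-only control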
# HEK293 MPD ctr: counter-screen for CHT inhibitors: effect in parental HEK293 cells; shares compounds with CHT block; membrane potential dye, choline response; active = decrease or increase beyond buffer ±3SD; membrane potential ratio readout (active if shifted either direction beyond buffer ±3SD; no single direction) at 10 µM; 2,400 compounds, 4% hits; AID 493222;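 note: parental cells lack the transporter so any hit is non-specific; ratio is peak minus trough fluorescence over baseline after EC90 choline challenge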
# Active calls of the source: *; i = inactive; / = no result shown. In the library only some 2.5% were active in any assay of this set; here they are far more common.
SMILES,PKA-R1A activ,TMEM16A act,CHT allo act,ANO1 block,CHT block,PKA-R2B activ,CHT inh conf,HEK293 MPD ctr
NC(=O)c1ccc(NCCc2ccccc2)c([N+](=O)[O-])c1,6.2,i,i,i,-4.98*,-2.7,i,i
Cc1ccccc1NS(=O)(=O)c1ccc(N2CCCC2=O)cc1,3.0,i,i,i,-4.96*,-2.3,i,i
CCc1noc(C)c1C(=O)NCCc1ccc(Cl)cc1,-0.6,i,i,i,i,1.7,/,/
CCOC(=O)C1CCN(S(=O)(=O)c2ccc(C)cc2)CC1,-0.6,i,i,i,i,-5.8,/,/
O=C(COc1ccccc1/C=C1\SC(=O)NC1=O)Nc1ccccc1,3.7,i,i,i,-5.72*,-12.4,51.5%*,i
c1ccc(-c2ccccc2OCc2nnc3n2CCC3)cc1,1.3,i,i,i,-5.31*,6.8,59.6%*,i
CCc1ccc(/C=C2\Oc3c(ccc(O)c3CN3CCN(CCO)CC3)C2=O)cc1,-7.6,i,i,i,i,3.5,/,/
O=c1c2cc(Br)ccc2nc(-c2ccc([N+](=O)[O-])cc2)n1O,0.3,i,i,i,-6.3*,-7.2,37.5%*,i
CCN(CC)CCNC(=O)c1cn(CC)c2ccc(S(=O)(=O)N3CCc4ccccc4C3)cc2c1=O,-6.4,i,i,i,-8.09*,-5.5,28.4%*,i
C/C(=N\NC(=O)c1ccc(Cl)cc1)c1cccs1,-13.6,i,/,/,/,-3.0,/,/
Cc1ccc2nc(N3CCN(c4ccccc4)CC3)c(C=O)c(=O)n2c1,-0.1,i,i,i,i,1.1,/,/
COc1ccc(/C=N/Nc2nnc(Cc3ccc(OC)c(OC)c3)c(=O)[nH]2)cc1,-1.1,i,i,i,i,-11.0,/,/
O=C(O)C1C2CCC(O2)C1C(=O)Nc1cccc(Cl)c1 (centres undefined),1.2,i,i,i,i,-4.2,/,/
CCOC(=O)CSCc1c(C#N)c2ccccc2n1C,-7.3,i,i,i,-6.8*,-0.8,i,i
CCCCn1c(NCc2ccc3c(c2)OCO3)nc2ccccc21,5.2,i,i,i,-7.28*,0.2,51.8%*,3.02*
CCCCC[C@H](O)/C=C/[C@@H]1[C@@H](C/C=C\CCCC(=O)O)[C@@H](O)C[C@H]1O,-2.4,i,i,i,-5.89*,0.0,32.8%*,i
O=C1CSC(=S)N1/N=C/c1c(F)cccc1F,-3.2,i,i,i,-5.58*,2.6,70.9%*,i
Cc1ccc(-n2c(C)cc(C(=O)COC(=O)C3=NNC(=O)CC3)c2C)cc1,-0.8,i,i,i,-6.49*,-2.1,17.6%*,-11.7*
Cn1c2c(c3ccccc31)CCN1CCC[C@]21c1ccccc1,-7.7,i,i,i,-5.12*,2.5,i,i
CCN(CC)CCCN(C(=O)c1ccc(OC)cc1)c1nc(-c2ccc(OC)cc2)cs1,1.7,i,i,i,-5.36*,8.3,43.8%*,i
COC(=O)[C@@]1(C)[C@H]2C(=O)N(C)C(=O)[C@H]2[C@H]2CN=C(SC)N21,-0.2,/,/,/,/,-1.0,/,/
COc1ccc(CC(=O)N2CCc3cc(OC)c(OC)cc3C2C)c(OC)c1 (centres undefined),-3.3,i,i,i,-12.1*,2.0,i,i
CCCn1c(N)c(N(CCOC)C(=O)CCC2CCCCC2)c(=O)[nH]c1=O,8.7,i,/,/,/,10.4,/,/
Cc1sc(NC(=O)c2ccco2)nc1-c1ccccc1,-21.5,i,i,i,-9.22*,-0.1,53.2%*,i
O=C1OCCC1Sc1nc2ccccc2n1-c1ccccc1 (centres undefined),4.5,i,i,i,-5.76*,-1.2,i,i
SMILES,PKA-R1A activ,TMEM16A act,CHT allo act,ANO1 block,CHT block,PKA-R2B activ,CHT inh conf,HEK293 MPD ctr
COc1ccccc1C(CNC(=O)c1cccc(NS(=O)(=O)c2ccc(C)c(F)c2)c1)N1CCCC1 (centres undefined),-7.8,i,i,i,-5.55*,-5.9,14.8%*,i
NC(N)=N/N=C/c1ccc(Cl)c(Cl)c1,/,i,i,i,-5.42*,/,41.4%*,i
O=C(NC(=S)Nc1ccccc1N1CCCCC1)c1ccco1,-3.4,i,i,i,i,-3.4,/,/
C=CC[C@H]1CC(Cc2ccccc2)=C[C@H](CC=C)N1,-0.3,i,i,i,-8.64*,-10.0,-13.2%*,-17*
O=C(CNc1cccc(F)c1)Nc1cccc(S(=O)(=O)N2CCCCC2)c1,1.8,i,/,/,/,-7.7,/,/
CCN1CCN(c2ccc(S(=O)(=O)N3CCOCC3)cc2NC(=O)c2ccc(C(F)(F)F)cc2)CC1,-12.9,i,i,i,i,-6.8,/,/
Cc1cc(N(CCO)CCO)ccc1N=Nc1cc(F)ccc1F,-5.2,i,i,i,-5.43*,-4.9,56.0%*,i
CCCCn1c(SCC(=O)Nc2cccc(OC)c2)nc2ccc(N3CCOCC3)cc2c1=O,4.8,i,i,i,-5.97*,-4.0,62.2%*,i
COc1ccc(CC(=O)N(C)Cc2cccc(OC)c2OC)cc1S(=O)(=O)N1CCOCC1,-3.8,i,i,i,i,5.0,/,/
COc1ccccc1Sc1nc(-c2ccccn2)ncc1OC,-6.9,i,i,i,i,10.0,/,/
O=C(CCCCCCCCN1C(=O)c2ccccc2C1=O)N1CCOCC1,/,i,i,i,i,/,/,/
O=C(O)c1ccc(N/N=C/C=C/c2ccc([N+](=O)[O-])o2)cc1,8.9,i,i,i,i,-14.8,/,/
O=C(Nc1ccc(C(=O)O)cc1)/C(=C\c1ccco1)NC(=O)c1ccc(Br)o1,11.0,i,i,i,i,-2.9,/,/
O=C(OCC(=O)N1CCCc2ccccc21)c1cnc(Cl)c(Cl)c1,6.6,i,i,i,-5.67*,-2.9,i,i
O=C(O)c1cc(S(=O)(=O)N2CCN(C(c3ccccc3)c3ccccc3)CC2)ccc1Cl,0.3,i,i,i,i,4.1,/,/
